# Measurements from PubChem BioAssay AID1159580 (chemical genetic matrix, 2015).
# Out of some 5,500 compounds screened, about 2,000 (36%) were called active. Another 18% or so got no clear call; they are omitted. This is one part of the list. A number with no mark means an inactive call. Rule as the data show it: active = normalized growth mostly below about 0.91 (no sharp cut-off); inconclusive = no clear call, values can overlap the other calls; inactive = mostly above about 0.92.
# Experiment: chemical genetic growth profiling, strain panel (AID 1159580);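 also: tested at 20 µM; growth read once vehicle control cultures reached saturation at 30 °C; 1 = growth at the plate median or of vehicle wells; lower values mean less growth of the strain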
# Conditions: S. cerevisiae deletion strains, growth OD
compound,measurement,setting,value
Oc1ccc(Cn2cc[nH]c2=S)cc1,normalized growth,"locus YAL040C, strain CLN3, active compounds read low",0.993
same,normalized growth,"locus YCL061C, strain MRC1 (second series), active compounds read low",1.01
same,normalized growth,"locus YDR363W, strain ESC2, active compounds read low",1
same,normalized growth,"locus YER002W, strain NOP16, active compounds read low",1.03
same,normalized growth,"locus YGR229C, strain SMI1, active compounds read low",0.986
same,normalized growth,"locus YMR307W, strain GAS1, active compounds read low",1
same,normalized growth,"locus YNL175C, strain NOP13, active compounds read low",1
same,normalized growth,"locus YNL197C, strain WHI3, active compounds read low",0.477 (active)
same,normalized growth,"locus YNL224C, strain SQS1, active compounds read low",0.999
same,normalized growth,"locus YOR083W, strain WHI5 (second series), active compounds read low",0.681 (active)
same,normalized growth,"locus YPL055C, strain LGE1, active compounds read low",1.01
